# A selection: hits, their analogues and other compounds. The true share with any hit is near 4.6%.
# NALP3 yeast inh = blocks the NALP3 inflammasome reconstituted in yeast | inhibition, % at 10 µM | Yeast reconstituted NLRP3/ASC/caspase-1, beta-gal luminescence, 24 h | AID 2825 | 0.39% of 330,000 active;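 active means inhibition of 50% or more; inactive means inhibition below 50%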;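 further: plate controls were induced DMSO wells for no effect and uninduced yeast grown without galactose for full effect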
# PfHsp90 yeast 2 = inhibits growth of yeast expressing Plasmodium falciparum Hsp90; inhibition, % at 9.4 µM; AID 504621; 0.32% of 310,000 active; S. cerevisiae expressing PfHsp90, BacTiter-Glo ATP, 48 h; yeast lacking PDR1 and PDR3 efflux regulators;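 active means every replicate shows inhibition above about 80%, whatever the replicate mean, limit read from the data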;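 further: 0% = DMSO neutral controls and 100% = 20 µM radicicol positive controls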
# SKKanGAS inh = SKKanGAS growth inhibition | S. pyogenes SKKanGAS, kanamycin growth, BacTiter-Glo, 6 h | inhibition, % at 7.5 µM | 1.3% of 300,000 active | AID 1662;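 active means mean replicate score, as percent of positive control median, at least 50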;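 further: strain carries kanamycin resistance gene driven by streptokinase promoter and grows in 40 µg/ml kanamycin; loss of luminescence reflects streptokinase promoter inhibition or plain growth inhibition; 0% = median of DMSO wells and 100% = positive control at its reference dose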
# TIM10 inh = growth inhibitors of TIM10 yeast strain. 1.4% of 330,000 active. S. cerevisiae TIM10 strain growth, BacTiter-Glo luminescence, 24 h. inhibition, % at 10 µM;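 active means inhibition of 40% or more at the single tested concentration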;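 further: wild-type TIM10 isogenic control strain grown at permissive 25 °C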
# tim10-1 inh = inhibits growth of tim10-1 mutant yeast. S. cerevisiae tim10-1 ts strain growth, BacTiter-Glo, 24 h. AID 463190. 2.2% of 330,000 active. inhibition, % at 20 µM;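 active means inhibition of at least 40%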;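 further: mutant grown at 25 °C; 0% = DMSO wells with yeast and 100% = wells holding no yeast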
# tim23-1 inh = inhibits growth of tim23-1 mutant yeast | S. cerevisiae tim23-1 growth, BacTiter-Glo luminescence, 24 h | inhibition, % at 20 µM | 1.3% of 330,000 active | AID 463212;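 active means growth inhibition of the mutant yeast at or above 50%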;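 further: temperature-sensitive mutant grown at 25 °C; plate controls were DMSO-treated mutant yeast for no effect and medium wells lacking yeast for full effect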
# tim10-1 confirm = tim10-1 yeast growth inhibition, confirmed. shares compounds with tim10-1 inh. S. cerevisiae tim10-1 ts strain growth, BacTiter-Glo, 24 h. inhibition, % at 20 µM. 56% of 7,400 active. AID 463213;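 active means inhibition of yeast growth at or above a set limit in either of two repeat tests at 20 µM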;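 further: tim10-1 mutant grown at permissive 25 °C to find synthetic lethal compounds; 0% = DMSO yeast wells and 100% = medium wells without yeast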
# Starred values were filed as active, the others as inactive; · = no result shown.
SMILES,NALP3 yeast inh,PfHsp90 yeast 2,SKKanGAS inh,TIM10 inh,tim10-1 inh,tim23-1 inh,tim10-1 confirm
Cc1cc(C(F)(F)F)n(-c2nc(C(=O)N/N=C/c3ccc(F)cc3)cs2)n1,20.5,·,3.4,14.5,42.1*,11.6,20.4
COc1ccccc1N1CCN(C(=O)c2ccc3nc[nH]c3c2)CC1,2.8,12.2,-5.5,2.9,18.0,8.7,·
COc1ccc(C2/C=C\CN(C(=O)c3ccc(C)cc3)CC(=O)N2Cc2ccc(F)cc2)cc1 (stereo not drawn),14.3,·,4.5,12.7,40.2*,8.2,20.6
Cc1ccc(S(=O)(=O)N(CC(=O)N2CCCC2)C2CCCCC2)cc1,9.7,16.4,3.4,14.1,12.1,11.8,·
C/C(=N\NC(=S)NC(C)C)c1ccccc1OC(F)F,9.8,12.9,-0.2,24.6,41.5*,25.8,30.3*
CN(C(=O)c1nn(C)c2c1CSc1ccccc1-2)c1ccccc1Cl,21.6,-1.3,10.9,12.4,40.6*,41.3,6.2
COc1cc(S(=O)(=O)N2CCN(c3ccccc3F)CC2)ccc1Cl,6.2,20.3,-1.0,10.6,42.7*,16.6,30.0
C[C@H](NC(=O)c1ccco1)C(=O)NCCc1ccc(S(N)(=O)=O)cc1,3.4,10.0,-6.3,1.1,-16.5,9.1,·
CC1CC(=O)C(C(C2=C(O)CC(C)CC2=O)c2ccccc2)=C(O)C1 (stereo not drawn),·,-4.7,·,·,·,·,·
CCN(C[C@H]1N[C@@](Cc2ccccc2)(C(=O)OC)[C@H]2C(=O)N(C)C(=O)[C@@H]12)S(=O)(=O)c1ccc(-c2ccccc2)cc1,8.1,1.7,·,4.1,3.6,12.9,·
COc1ccc(C(=S)N2CCOCC2)cc1OS(=O)(=O)c1ccccc1[N+](=O)[O-],2.8,7.5,-33.5,24.6,21.2,7.1,·
C/C(=N\NC(=O)COc1ccc(C(C)(C)C)cc1)c1ccc2c(c1)OCCO2,3.1,-9.0,-0.9,16.0,40.8*,24.6,20.1
COc1ccc(-c2cc(C(=O)N3CCN(Cc4ccccc4)CC3)no2)cc1OC,20.7,-4.9,-1.0,28.1,35.3,44.5,·
COc1ccc(OCC(=O)OCC(=O)NC2CC2)cc1,17.5,-8.7,·,3.8,3.7,6.5,·
COc1ccc(N2CC(C(=O)N3CCN(C(=O)c4ccco4)CC3)CC2=O)cc1 (stereo not drawn),5.9,20.8,8.8,13.6,6.0,-8.0,·
CCCOc1ccccc1/C=C1\SC(N2CCCCC2)=NC1=O,34.6,10.8,-2.3,16.6,42.0*,43.1,33.3*
O=C(O)c1ccc(-n2nc(C(F)(F)F)cc2-c2cccs2)cc1,17.9,5.7,0.6,-1.3,6.3,4.5,·
COc1ccc(Cn2nnnc2CN2CCC(c3nc4ccccc4s3)CC2)cc1,4.1,-10.6,-3.7,29.8,40.8*,9.8,18.1
Nc1c(C(=O)c2ccc(F)cc2)oc2ccccc12,-22.5,-7.6,-11.5,24.8,45.3*,29.9,21.9
COc1cc(/C=N/NC(=O)c2nnn(-c3nonc3N)c2C(C)C)ccc1OCc1ccc(F)cc1,19.4,-6.8,58.0*,8.7,43.1*,3.9,-0.9
COc1ccc(OC)c(S(=O)(=O)N2CCN(C(=O)c3cc(C4CC4)nn3-c3ccccc3)CC2)c1,15.9,-23.0,·,17.6,8.4,23.9,·
CC(=O)Oc1ccc2c(=O)c(-c3ccccc3)coc2c1,30.4,-9.9,5.9,21.6,42.5*,35.2,32.0*
CCS(=O)(=O)c1ccc(OC)c(N=Nc2ccc(O)c3ncccc23)c1,27.2,-42.3,23.1,12.5,40.7*,20.0,37.6*
O=C(CNC(=O)c1ccccc1)N/N=C/c1cc(Br)ccc1O,4.1,-12.2,-3.6,8.0,23.8,-15.8,·
O=[N+]([O-])c1ccccc1Nc1c2ccccc2nc2ccccc12,0.7,-12.3,-8.9,5.0,-5.7,1.0,·
COc1ccc(/C(N)=N/OC(=O)Cc2ccccc2OC)cc1,16.0,-33.2,-4.1,23.1,49.4*,19.6,32.3*
C=CCSc1nc2ccccc2n1C(=O)/C=C/c1ccc(OC)c(OC)c1,·,20.5,-3.4,·,·,·,·
Cc1cc(Nc2ccccc2)n(-c2ccccc2)n1,5.8,-10.8,3.1,-6.0,14.7,-1.3,·
